{"source": "PubChem BioAssay (NCI)", "note": "Where “and” joins values, the source holds several entries; their conditions need not be identical. Equal values may be shown once. About 83,000 compounds went through this panel and 20% of them were active in at least one assay; those are over-represented in the sample as a whole.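 Cells were grown in 96-well plates and exposed to the test compound at a single concentration for 48 hours; results are reported as percent growth, with values below 10 considered active.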 A number with no mark means an inactive call. Calls of active or inactive are those of the source."}
{"system": "MDA-MB-468 breast", "test": "NCI-60 one-dose screen, 48 h (100 = growth as untreated, 0 = no growth, -100 = all killed)", "conditions": "10 µM unless noted"}
{"smiles": "O=C(Nn1c2c(sc1=NCc1ccccc1)C(=O)c1ccccc1C2=O)c1cc2ccc1CCc1ccc(cc1)CC2", "growth": "80%"}
{"smiles": "COc1ccc(/C=C2\\Cc3c(Br)cccc3C2=O)c(OC)c1", "growth": "49.6%"}
{"smiles": "C#C[C@]1(O)CC[C@H]2[C@@H]3CC=C4c5sc(-c6ccc(OC)cc6)nc5CC[C@]4(C)[C@H]3CC[C@@]21C", "growth": "71.6%"}
{"smiles": "COc1cc(/C=C/c2nnc(-c3cc(-c4ccccc4)n[nH]3)o2)cc(OC)c1OC", "growth": "101%"}
{"smiles": "CCC1=Cc2cc(OC)ccc2OC12C=Cc1cc(OC)ccc1O2", "note": "(stereo not given)", "growth": "69.6%"}
{"smiles": "CCN(CCNc1ccc(C)c2sc3cc(Cl)ccc3c(=O)c12)CC(C)O", "note": "(stereo not given)", "growth": "62.2%"}
{"smiles": "CC1(COc2ccc3ncc(C#Cc4cncc(C(=O)Nc5cc(C(C)(C)C)on5)c4)n3n2)COC1", "growth": "85%"}
{"smiles": "Nc1cc(-c2cccc(OC(F)(F)F)c2)nc2ccc(N3CCCC3)cc12", "growth": "-10.7% (active) and -15.9% (active) and -23.5% (active)"}
{"smiles": "C[C@@H]1CN(Cc2ccc(/C=C/c3n[nH]c4ccc5nc(-c6cn[nH]c6C(F)(F)F)c6c(c5c34)CCCC6)cc2)C[C@H](C)O1", "growth": "76.9%"}
{"smiles": "C/C(=C(/c1ccccc1)c1ccc(N2C(=O)c3cccc4c(N5CCN(C)CC5)ccc(c34)C2=O)cc1)c1ccccc1", "growth": "42.5%"}
{"smiles": "C#CCN(Cc1ccc2nc(N)[nH]c(=O)c2c1)c1ccc(C(=O)NC(CCC(=O)O)C(=O)O)cc1", "note": "(stereo not given)", "growth": "37.7%"}
{"smiles": "O=C1/C(=C/c2ccc([N+](=O)[O-])s2)Oc2ccc(Br)cc21", "growth": "-40.2% (active)"}
{"smiles": "COc1ccc(C(=O)c2cc(C)c(OC)c(C)c2)c(OC)c1N(C(=O)C(Cl)Cl)C(=O)C(Cl)Cl", "growth": "21.6%"}
{"smiles": "C=C(C)[C@@H]1CC[C@]2(C(=O)NC3CCCCC3)CC[C@]3(C)[C@H](CC[C@@H]4[C@@]5(C)CCC(=O)C(C)(C)[C@@H]5CC[C@]43C)[C@@H]12", "growth": "83.5%"}
{"smiles": "COc1cnc2c(c1)C(=O)c1c-2n(CCCNCC2CC2)c(=O)c2cc(F)ccc12", "growth": "-38.4% (active)"}
{"smiles": "CCN1CCN(CC(=O)Nc2nc3ccc(NCc4ccc(F)cc4)cc3s2)CC1", "growth": "86.1%"}
{"smiles": "CC/C=C\\C/C=C\\C[C@H](O)C/C=C1/C(=O)C=C[C@@H]1C/C=C\\CCCC(=O)OC", "growth": "-51.7% (active)"}
{"smiles": "COc1cc(C(C)(C)C)cc(OC)c1C(O)(c1c(OC)cc(C(C)(C)C)cc1OC)c1c(OC)cc(C(C)(C)C)cc1OC", "growth": "-88.3% (active)"}
{"smiles": "O=C(CN1CCN(c2cc(=O)n(-c3ccccc3)c3ccccc23)CC1)Nc1nc(-c2ccccc2)cs1", "growth": "13.3%"}
{"smiles": "CCn1cc(C(=O)O)c(=O)c2cc(F)c(N3CCN(S(=O)(=O)c4c(C)cc(C)cc4C)CC3)cc21", "growth": "80.3%"}
{"smiles": "CCOC(=O)Nc1ccc2nc(-c3cscn3)[nH]c2c1", "growth": "-2.03% (active)"}
{"smiles": "CN(C)c1ccc(/C=C/C=N/NC(=O)c2cc(O)c(O)c(O)c2)cc1", "growth": "89.1%"}
{"smiles": "COc1ccc(-c2nc(SCC(C)C)nc(Nc3ccc(C)cc3)c2C#N)cc1", "growth": "71.1%"}
{"smiles": "Cn1cc(-c2nc(-c3c[nH]c4c(Cl)nccc34)cs2)c2cc(F)ccc21", "growth": "1.89% (active)"}
{"smiles": "CC(C)NC(=O)OCC#CCOC(=O)NC(C)C", "growth": "99.9%"}
{"smiles": "N#Cc1ccc(-c2ccc(-c3cccs3)o2)cc1F", "growth": "6.91% (active)"}
{"smiles": "COc1ccc(-c2nnc(SC/C(=N\\O)c3ccccc3)o2)cc1", "growth": "97%"}
{"smiles": "O=C1/C(=C\\c2c[nH]c3ccccc23)c2ccccc2N1c1c(Cl)cccc1Cl", "growth": "8.39% (active)"}
{"smiles": "Cc1ccccc1/C=C/C(=O)c1cccc(OCCCCOc2cccc(C(=O)/C=C/c3ccccc3C)c2)c1", "growth": "86.1%"}
{"smiles": "O=c1[nH]c2cc(Cl)c(Cl)cc2o1", "growth": "111%"}
{"smiles": "COc1cc(-c2nc(C(=O)NCC(=O)NO)nn2-c2ccc(Cl)cc2)cc(OC)c1OC", "growth": "112%"}
{"smiles": "CCOC(=O)c1c(C)c2c(n1Cc1ccccc1)CSCC2=O", "growth": "-9.03% [100 µM] (active)"}
{"smiles": "CC(C)(C)C(=O)OCOP(=O)(OCOC(=O)C(C)(C)C)C1CC(O)N(O)C1=O", "note": "(stereo not given)", "growth": "61%"}
{"smiles": "CC(C)(C)n1cc(-c2ccnc(NCCNS(=O)(=O)c3ccc(C(F)(F)F)cc3)c2)c(-c2ccccc2)n1", "growth": "89.1%"}
{"smiles": "O=C1c2cccnc2C(=O)c2c1c(C(=O)NCCCN1CCCCC1)c1ccccn21", "growth": "-73.9% (active)"}
{"smiles": "O=C(NNC(=O)c1nc2cc(F)ccc2n2cccc12)c1cnccn1", "growth": "22.2%"}
{"smiles": "CN(C)C(=N)N=C(N)N", "growth": "80.6% and 128%"}
{"smiles": "C1CCC(C(CC2CCCCN2)C2CCCCC2)CC1", "note": "(stereo not given)", "growth": "-90.1% (active)"}
{"smiles": "O=C(CCCOc1ccc(Br)cc1)Nc1ncc(Cc2ccc(F)cc2)s1", "growth": "57%"}
{"smiles": "N=C(N)c1ccc(-c2ccc(-c3ccc4ccccc4c3)s2)cc1", "growth": "101%"}
